High-throughput results (PubChem BioAssay)
Dicer inh: human Dicer pre-microRNA cleavage inhibition. z-score at 25 µM. Q9UPY3. cat-ELCCA pre-miR-21 Dicer processing, chemiluminescence; active compounds read high. hit rate 6% among 47,000. AID 1347074; in the data active = z-score above about 3, passing the limit was not always enough;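 note: plate controls were vehicle for no effect and no enzyme for full effect; higher signal means more uncleaved substrate so more Dicer inhibition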
Target sequence (Q9UPY3 whole entry, looked up): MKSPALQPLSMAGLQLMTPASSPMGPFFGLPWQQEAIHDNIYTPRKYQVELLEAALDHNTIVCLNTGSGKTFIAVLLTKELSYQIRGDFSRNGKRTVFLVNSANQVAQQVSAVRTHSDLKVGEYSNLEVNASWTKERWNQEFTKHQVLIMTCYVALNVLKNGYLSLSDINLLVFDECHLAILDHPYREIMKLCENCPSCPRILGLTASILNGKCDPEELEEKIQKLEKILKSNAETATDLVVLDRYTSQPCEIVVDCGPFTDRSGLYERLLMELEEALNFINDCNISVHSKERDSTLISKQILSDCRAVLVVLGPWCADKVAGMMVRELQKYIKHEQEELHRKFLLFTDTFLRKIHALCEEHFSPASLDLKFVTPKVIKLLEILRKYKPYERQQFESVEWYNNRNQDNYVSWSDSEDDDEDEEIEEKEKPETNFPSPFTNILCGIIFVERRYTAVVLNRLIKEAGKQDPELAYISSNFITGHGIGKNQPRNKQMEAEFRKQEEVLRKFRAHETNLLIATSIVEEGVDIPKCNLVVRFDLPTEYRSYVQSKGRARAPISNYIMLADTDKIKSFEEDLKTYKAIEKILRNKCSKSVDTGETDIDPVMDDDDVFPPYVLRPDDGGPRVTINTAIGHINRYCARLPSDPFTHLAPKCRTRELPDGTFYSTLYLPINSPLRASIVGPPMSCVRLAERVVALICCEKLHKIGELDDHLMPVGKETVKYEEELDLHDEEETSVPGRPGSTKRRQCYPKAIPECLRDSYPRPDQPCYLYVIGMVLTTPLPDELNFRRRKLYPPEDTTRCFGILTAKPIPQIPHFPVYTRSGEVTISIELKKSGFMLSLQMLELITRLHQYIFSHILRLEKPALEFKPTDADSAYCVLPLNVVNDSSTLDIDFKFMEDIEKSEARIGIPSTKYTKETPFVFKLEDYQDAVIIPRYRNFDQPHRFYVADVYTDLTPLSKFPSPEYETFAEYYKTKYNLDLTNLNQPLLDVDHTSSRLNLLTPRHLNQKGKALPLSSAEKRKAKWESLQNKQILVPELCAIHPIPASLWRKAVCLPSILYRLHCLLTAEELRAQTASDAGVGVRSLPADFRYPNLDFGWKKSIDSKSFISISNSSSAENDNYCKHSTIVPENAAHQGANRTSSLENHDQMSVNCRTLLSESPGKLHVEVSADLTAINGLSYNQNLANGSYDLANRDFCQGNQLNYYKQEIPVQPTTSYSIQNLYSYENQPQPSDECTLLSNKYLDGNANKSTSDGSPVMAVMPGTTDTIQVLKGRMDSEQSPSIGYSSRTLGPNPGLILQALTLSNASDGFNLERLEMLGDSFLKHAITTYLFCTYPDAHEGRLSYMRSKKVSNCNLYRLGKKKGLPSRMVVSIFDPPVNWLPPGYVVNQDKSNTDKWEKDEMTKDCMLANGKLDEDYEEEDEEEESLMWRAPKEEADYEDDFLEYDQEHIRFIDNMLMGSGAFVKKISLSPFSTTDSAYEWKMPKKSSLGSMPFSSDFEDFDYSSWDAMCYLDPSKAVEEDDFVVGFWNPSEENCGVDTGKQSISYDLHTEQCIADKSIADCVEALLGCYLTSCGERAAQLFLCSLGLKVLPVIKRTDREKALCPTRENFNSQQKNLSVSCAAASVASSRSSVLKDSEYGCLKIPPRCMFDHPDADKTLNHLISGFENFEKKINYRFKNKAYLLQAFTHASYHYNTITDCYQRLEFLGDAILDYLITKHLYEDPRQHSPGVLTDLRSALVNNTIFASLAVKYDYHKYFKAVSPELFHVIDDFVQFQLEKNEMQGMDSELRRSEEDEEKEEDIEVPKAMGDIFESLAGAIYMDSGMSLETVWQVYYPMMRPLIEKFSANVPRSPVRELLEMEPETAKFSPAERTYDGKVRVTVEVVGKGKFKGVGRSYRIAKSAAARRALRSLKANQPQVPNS
The depositor's hits bear a star; ! = repeats disagree. Shown is part of a subset that was picked to be rich in hits.

SMILES	Dicer inh
O=c1c2ccccc2nc(/C=C/c2ccccc2F)n1-c1ccccc1	5.99*
CCOC(=O)C1=C(C)OC(N)=C(C#N)C12C(=O)Nc1ccccc12 (centres undefined)	2.18
Clc1ccccc1CN1CCN(Cc2ccc3c(c2)OCO3)CC1	3.86*
C#CCSc1nc(C)c(Cc2c(F)cccc2Cl)c(OC(=O)N(C)C)n1	-0.05
O=c1c2ccccc2nc(C(F)(F)F)n1-c1ccccc1	2.79
COCCOC(=O)C1=C(C)OC(N)=C(C#N)C12C(=O)Nc1ccccc12 (centres undefined)	3.76*
Nc1ccc(Cc2ccc(N)cc2)cc1	7.57*
COc1cccc(Oc2c(C)oc3cc(OC(=O)N(C)C)ccc3c2=O)c1	-0.47
CCCc1cc(OC(=O)N(C)C)nc(-c2cccc(C)c2)n1	-0.07
O=c1c2ccccc2nc(/C=C/c2ccc3c(c2)OCO3)n1-c1ccccc1O	2.68
Clc1cccc(CN2CCN(Cc3ccc4c(c3)OCO4)CC2)c1	-0.43
CCOc1ccccc1Oc1coc2cc(OC(=O)N(C)C)ccc2c1=O	3.36*
N#Cc1ccc(NC(=O)c2cc(C(F)(F)F)cc(C(F)(F)F)c2)cc1C(F)(F)F	0.91
Clc1cc(Br)ccc1NC1=NCCS1	0.58
CCC1(C(=O)c2ccc(F)cc2)C2c3cc(Br)ccc3OC(=O)C21C(=O)OC (centres undefined)	3.37*
O=c1c2ccccc2nc(/C=C/c2ccc([N+](=O)[O-])o2)n1-c1ccc(Br)cc1	2.33
CC12CCC3C4CCC(=O)C=C4CCC3C1CCC2=O (centres undefined)	-1.78
CSc1ccc(CN2CCN(Cc3ccccc3Cl)CC2)cc1	0.04
NCCCCNc1ccc([N+](=O)[O-])c2cccnc12	0.15
O=C(NC1CC1)C(Cl)(Cl)Cl	0.39
O=C(C1CCCCN1)N1CCN(Cc2cccnc2)CC1 (centres undefined)	-0.7
CC(=O)OC1CCC2(C)C3C(=O)CC4(C)C(=O)CCC4C3CC[C@@]2(C)C1 (some centres undefined)	0.34
COc1ccc(CN2CCN(Cc3ccc(Br)cc3)CC2)cc1	-0.08
O=[N+]([O-])/C=C/c1cc(C(F)(F)F)cc(C(F)(F)F)c1	0.79
CCC(=O)OC1CCC2C3CCC4=CC(=O)CCC4(C)C3CCC12C (centres undefined)	-1.88
SMILES	Dicer inh
C[C@]12CC[C@H](O)C[C@H]1CC[C@@H]1[C@@H]2C[C@@H](O)[C@]2(C)[C@@H](C3=CC(=O)OC3)CC[C@]12O	4.45*
CC1=C(C#N)C(c2cnc[nH]2)C2=C(CCCC2=O)N1 (centres undefined)	-0.69
Cc1nc2ccccc2c(=O)n1-c1ccc(Br)cc1	-0.44
CC12CC[C@@H](O)CC1=CC[C@@H]1C2CCC2(C)C(=O)CC[C@@H]12 (some centres undefined)	2.43
N#CC1=C(N)Oc2c(c(=O)oc3ccccc23)C1c1cccnc1 (centres undefined)	-1.16
CCOC(=O)C1=C(N)OC(c2ccccc2)=C(C(=O)OCC)C12C(=O)Nc1ccccc12 (centres undefined)	-0.71
Cc1ccc(NC2=NCC(C)(C)S2)cc1	-0.43
CCc1ccccc1-n1c(=S)[nH]c2ccccc2c1=O	-0.47
O=c1c2ccccc2nc(/C=C/c2ccco2)n1-c1cccc(O)c1	2.16
Cc1cc(C)c(NC2=NCCS2)c(C)c1	-0.62
Cc1ccc(-n2c(/C=C/c3ccc([N+](=O)[O-])o3)nc3ccccc3c2=O)cc1	3.04*
COc1ccc(CN2CCN(Cc3ccc(Cl)cc3)CC2)cc1Br	1.06
CC(C)(C)OC(=O)N[C@@H](CCCN=C(N)N[N+](=O)[O-])C(=O)O	0.75
O=C1CSC(c2ccc(Br)cc2)c2c(n(C3CCCC3)[nH]c2=O)N1 (centres undefined)	-0.48
Cc1ccc(NC2=NCCS2)c(C)c1	1.6
CC(=O)CC(c1cccc([N+](=O)[O-])c1)c1c(OC(C)=O)c2ccccc2oc1=O (centres undefined)	0.15
O=C(O)CCC(=O)OC1N=C(c2ccccc2Cl)c2cc(Br)ccc2NC1=O (centres undefined)	1.36
Fc1cccc(Cl)c1CN1CCN(Cc2c(F)cccc2Cl)CC1	-3.91
O=c1c2ccccc2nc(/C=C/c2ccccc2)n1-c1cccc(O)c1	3.14*
Cc1ccc(-n2c(=S)[nH]c3ccccc3c2=O)cc1	1.43
Clc1cccc(NC2=NCCS2)c1Cl	3.6*
Cc1c(C(N)=O)ncn1Cc1ccc(Cl)cc1	-0.4
O=c1oc2ccccc2c2c1C(c1ccc([N+](=O)[O-])cc1)c1c(c3ccccc3oc1=O)O2	3.68*
CC12CCC3C(CC[C@H]4CC5(CCC34C)OCCO5)C1CCC2O (some centres undefined)	-1.91
COc1cccc(CN2CCN(Cc3cc(Br)ccc3O)CC2)c1	3.4*
SMILES	Dicer inh
Fc1cccc(CN2CCN(Cc3ccccc3Cl)CC2)c1	6.4*
CNC(=O)O/N=C/C(=O)c1ccc(Cl)cc1	-0.86
Clc1ccc(CN2CCN(Cc3ccc4c(c3)OCO4)CC2)cc1	-1.74
Cc1ccc(C(=O)C(C)c2c(O)c3ccccc3oc2=O)c(Cl)c1 (centres undefined)	2.27
CC12CN3CC(C)(CN(C1)C3c1ccco1)C2O (centres undefined)	-1.1
Clc1cc(Cl)cc(NC2=NCCS2)c1	3.72*!
Cc1cccc2[nH]c(=S)n(-c3ccc(OC(F)(F)F)cc3)c(=O)c12	-0.56
CN(C)c1ccc(/C=C/c2nc3ccccc3c(=O)n2-c2ccccc2)cc1	1.83
Clc1cccc(Cl)c1NC1=NCCS1	2.3
O=C(NNC(=S)Nc1ccc(Cl)cc1)C1(O)CN2CCC1CC2 (centres undefined)	2.16
CN(C)C(=O)Oc1ccnc(SCc2ccc([N+](=O)[O-])cc2)n1	-0.04
CN[C@@H]1[C@@H](O)[C@@H](O[C@@H]2[C@@H](O)[C@H](O[C@H]3O[C@H]([C@@H](C)NC)CC[C@H]3N)[C@@H](N)C[C@H]2N)OC[C@]1(C)O (tested in a mixture with another compound)	43.8
Cc1ccc2onc(OC(=O)N(C)C)c2c1	1.06
Cc1ccc2[nH]c(=S)n(-c3ccccc3F)c(=O)c2c1	5.28*
CC(C)Oc1ccc(C2SCC(=O)Nc3c2c(=O)[nH]n3C2CCOC(C)(C)C2)cc1 (centres undefined)	-1.88
C[C@]12CC[C@H](O)C[C@H]1CC[C@@H]1[C@@H]2CC[C@]2(C)[C@@H](C3=CC(=O)OC3)CC[C@]12O	0.23
CCc1ccc(CN2CCN(Cc3cc(Br)ccc3O)CC2)cc1	0.95
C[C@]12CCC3[C@@H](CC[C@@H]4C[C@H](O)CC[C@]34C)[C@@H]1CCC2=O (some centres undefined)	0.03
NC(=NCCc1ccc(Cl)cc1)N[N+](=O)[O-]	2.11
CC(C)N1CCC(n2nnc3ccccc32)CC1	-1.2
CN(C)CC1(CC(=O)O)CCCCC1	0.34
O=c1oc2ccccc2c2c1C(c1cccc([N+](=O)[O-])c1)c1c(c3ccccc3oc1=O)O2	-0.29
CCc1cc2c(cc1-c1csc(CC#N)n1)C(C)(C)CCC2(C)C	-0.71
Cc1oc2cc(OC(=O)N(C)C)ccc2c(=O)c1Oc1ccccc1Br	1.2
CC1(C)CN=C(NCc2cccnc2)S1	1.82
